Source: PubChem BioAssay
BAZ2B inh – qHTS Assay for Inhibitors of BAZ2B | Bromodomain adjacent to zinc finger domain protein 2B (Homo sapiens), Q9UIF8 | AlphaScreen BAZ2B-H3K14Ac peptide displacement | Potency, µM (titrated, usually from 114 µM), for inactives: at the top dose activity change, negative = inhibition, actives largely listed as inhibitors | 4.4% of 360,000 active | AID 504333, 2011; note: % is set by controls: 0 for no effect and ±100 for the full control effect; nearly all actives have a fitted effect of over 60% in size
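AlphaScreen luminescence quantifies BAZ2B engagement of H3K14Ac peptide; the protein and biotinylated peptide are both at 50 nM final, buffer PBS pH 7.4 with 0.01% Tween-20, all steps at room temperature.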
L3MBTL1 inh – qHTS Assay for the Inhibitors of L3MBTL1 | Potency, µM (doses to about 57.1 µM), inactives show at the top dose activity, negative = inhibition, hits mostly inhibitors | Lethal(3)malignant brain tumor-like protein 1 (Homo sapiens), Q9Y468 | 0.66% of 230,000 active | AlphaScreen L3MBTL1–H3K9me1 peptide binding; note: % is set by controls: 0 for no effect and ±100 for the full control effect; nearly all actives have a fitted effect of over 60% in size
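Displacement of a biotinylated histone H3(1-15) peptide monomethylated at Lys9 (75 nM) from L3MBTL1 (50 nM) was measured by AlphaScreen after a 30 min room-temperature compound incubation; cefsulodin titration served as intraplate control.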
PLK1 PBD block – qHTS for Inhibitors of PLK1-PDB (polo-like kinase 1 - polo-box domain): Primary Screen; Serine/threonine-protein kinase PLK1 (Homo sapiens), P53350; 2.8% of 360,000 active; Plk1 PBD binding of FITC phosphopeptide, fluorescence polarization; Potency, µM, for inactives: max response, negative = inhibition, usual class: inhibitors; note: series mostly up to about 57 µM; % is set by controls: 0 for no effect and ±100 for the full control effect; nearly all actives have a fitted effect of over 65% in size
JMJD2A Tudor inh – qHTS Assay for Inhibitors of JMJD2A-Tudor Domain; Lysine-specific demethylase 4A (Homo sapiens), O75164; AlphaScreen JMJD2A-Tudor / H3K4me3 peptide binding; Potency, µM (titrated, usually from 114 µM), inactives show at the highest dose activity change, negative = inhibition, most hits filed as inhibitors; 4.4% of 390,000 active; AID 504339, 2011; note: % is set by controls: 0 for no effect and ±100 for the full control effect; nearly all actives have a fitted effect of over 50% in size
VDR inhibitor – Inhibitors of the vitamin D receptor (VDR): qHTS; VDR-SRC2-3 peptide fluorescence polarization, 2 h; Potency, µM, for inactives: max response, negative = inhibition, most hits filed as inhibitors; 0.93% of 400,000 active; AID 504847, 2011; Vitamin D3 receptor (Homo sapiens), P11473; note: % is set by controls: 0 for no effect and ±100 for the full control effect
Target sequence (P11473 whole entry, looked up): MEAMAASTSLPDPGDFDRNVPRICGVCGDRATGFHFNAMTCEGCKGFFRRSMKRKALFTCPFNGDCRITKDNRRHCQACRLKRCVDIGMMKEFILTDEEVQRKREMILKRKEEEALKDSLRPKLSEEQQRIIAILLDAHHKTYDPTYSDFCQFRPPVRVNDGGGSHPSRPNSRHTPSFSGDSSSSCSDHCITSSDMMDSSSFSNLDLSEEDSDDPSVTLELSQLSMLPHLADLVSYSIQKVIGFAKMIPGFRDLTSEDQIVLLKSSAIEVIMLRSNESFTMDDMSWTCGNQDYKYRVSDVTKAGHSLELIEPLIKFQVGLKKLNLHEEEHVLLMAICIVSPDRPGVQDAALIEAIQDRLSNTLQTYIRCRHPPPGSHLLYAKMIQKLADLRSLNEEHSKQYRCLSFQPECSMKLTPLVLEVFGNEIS
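Measured by FP: displacement of SRC2-3 coactivator peptide from VDR by library compounds, following a two-hour ambient incubation.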
HP1b binding inh – HTS for Inhibitors of HP1-beta Chromodomain Interactions with Methylated Histone Tails; AlphaScreen HP1-beta / biotin-H3K9me3 peptide binding; Potency, µM (highest dose often 114 µM), without a hit: at the top dose activity change, negative = inhibition, actives largely listed as inhibitors; 0.56% of 390,000 active; AID 540317, 2011; note: nearly all actives have a fitted effect of over 70% in size
Target sequence (P83916 whole entry, looked up): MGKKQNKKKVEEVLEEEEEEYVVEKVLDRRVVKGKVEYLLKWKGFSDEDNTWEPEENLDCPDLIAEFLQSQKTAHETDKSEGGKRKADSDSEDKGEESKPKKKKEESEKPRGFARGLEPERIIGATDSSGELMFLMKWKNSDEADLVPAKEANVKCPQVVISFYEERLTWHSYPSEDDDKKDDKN
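HP1-beta protein (50 nM final) preincubated 30 min at room temperature with biotinylated H3(1-18)K9me3 peptide (50 nM) in PBS pH 7.4, 0.01% Tween-20, then compound added for 30 min. AlphaScreen streptavidin donor/nickel chelate acceptor beads (10 ug/mL final), 30 min dark, luminescence read.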
An asterisk follows results filed as active; ? = inconclusive; / = not tested or not shown; [ ] = another dose, or the depositor's remark. Compounds with a hit are over-represented: about 6.9% of the library has one in this group of screens. Calls come from the whole dose curve; as a rule, active = well fitted curve in the direction sought with a large enough effect; inconclusive = small, poorly fitted or top-dose-only effect, or another doubt; inactive = no such curve, though single readings can be large; an effect the other way counts as inactive or inconclusive. Potency is the fitted concentration of half-maximal effect.

SMILES	BAZ2B inh	L3MBTL1 inh	PLK1 PBD block	JMJD2A Tudor inh	VDR inhibitor	HP1b binding inh
CCCn1c2ccccc2c2nnc(SCCN3CCOCC3)nc21	-20%	/	-20%	-24%	-5%	37%
COc1ccc(OC)c(CNC(=O)c2cc(S(=O)(=O)N3CCC(C)CC3)cn2C)c1	?	/	/	-29%	7%	9%[57 µM]
O=C(O)c1cc(-c2ccccn2)n[nH]1	45µM*	1%	-2%	-1%	5%	37%
c1cn(CCCNC2=NCCCCC2)cn1	50µM*	-7%	4%	-28%	-10%	27%
COc1ccccc1NC(=O)CSc1nnc(-c2ccccn2)n1Cc1ccco1	?	-9%	-9%	56µM*	-21%	-15%
CCOC(=O)c1cn(CC)c2cc(N3CCCCC3)c(F)cc2c1=O	/	/	-3%	1%	-2%	34%
O=C(NCCc1ccccc1)c1ccc(NC(=O)C2CC2)cc1	/	/	3%	-7%	-12%	36%
O=C(Nc1ccccn1)c1cccs1	15%	/	3.4µM*	?	-12%	?
O=[N+]([O-])c1ccc(C(O)CN2CCOCC2)cc1 (stereo unspecified)	-3%	/	-4%	-11%	-5%	-12%
C/C=C/COC(=O)c1[nH]c2c(c1C)C(=O)CC(c1ccc(N(C)C)cc1)C2 (stereo unspecified)	?	-13%	-15%	89µM*	-8%	-12%
CCOC(=O)N(C)C[C@H]1OCc2cnnn2CCCC(=O)N([C@@H](C)CO)C[C@H]1C	/	/	-18%	/	/	/
Cc1ccc(NS(=O)(=O)c2ccc(C)c(NC(=S)NCCN3CCOCC3)c2)c(C)c1	/	0%	?	-20%	12%	6%
CCOC(=O)Cn1c(=O)n(CC2CCCO2)c2nc(-c3ccc(OC)cc3OC)nc(C(N)=O)c21 (stereo unspecified)	4%	/	/	-2%	17%	28%[57 µM]
Cc1ccc(NC(=O)CN2C(=O)S/C(=C\c3cc(C)n(C)c3C)C2=O)cc1	2%[57.1 µM]	-5%	-2%	-19%	7%	15%
CCc1ccc(N2C(=O)C(Cl)=C(N3CCOCC3)C2=O)cc1	-6%	8%	-20%	-3%	?	65%
COc1ccc(NC(=O)c2ccccc2NS(=O)(=O)c2ccc(C)cc2)c([N+](=O)[O-])c1	?	-9%	4%	?	-2%	-30%
Cc1cc2c(s1)c1cnn(Cc3ccc(C(F)(F)F)cc3)c(=O)c1n2C	/	/	/	-7%	/	/
CCOc1ccc(NC(=O)CN2CCN(c3ccc(F)cc3)CC2)cc1	-23%	/	1%	?	-12%	11%
COc1cc(NS(=O)(=O)c2ccc(NC(=S)NC(=O)c3sc4ccccc4c3Cl)cc2)ncn1	-21%	-4%	15µM*	?	?	?
CC(=O)Nc1nnc(C2=COCCO2)o1	79µM*	-6%	-1%	22µM*	-7%	38%
Cc1ccc(C)c(NC(=O)c2ccc(S(=O)(=O)C(F)F)cc2)c1	-17%	4%	-10%	-14%	8%	12%
Cc1ccc(OC(=O)COc2ccccc2C)c(-n2nc3ccccc3n2)c1	43%	35%	?	62%	-12%	121%
CCCc1ccc(C2=Nn3c(nnc3C(C)C)SC2)cc1	-21%	/	11µM*	-35%	79µM*	?
Cc1ccc(F)c(S(=O)(=O)NC(=O)C2(C)CCN2C(=O)Cc2ccccc2)c1 (stereo unspecified)	/	/	-2%	/	/	/
Clc1ccccc1-c1cc(NCc2cccnc2)ncn1	/	/	/	/	6%	/
SMILES	BAZ2B inh	L3MBTL1 inh	PLK1 PBD block	JMJD2A Tudor inh	VDR inhibitor	HP1b binding inh
C=CCn1c(Cc2nc3ccc(Cl)cc3[nH]2)n[nH]c1=S	?	/	-25%	?	-4%	6%
CCOC(=O)c1c(NC(=O)/C=C/c2ccc(OC)c(OC)c2)sc(C(C)=O)c1C	3%	/	/	-8%	?	-2%
Cc1cccc(NC2=NC(C)(C)N=C(N)N2)c1C	/	3%	4%	-11%	25µM*	11%
COc1ccc(C(=O)NC(=S)NNC(=O)COc2ccccc2)cc1	13%	18%	?	-31%	-16%	?
CC1=NN(c2ccccc2)C(=O)/C1=C/c1cccs1	16µM*	?	17µM*	40µM*	79µM*	?
O=C(O)CC1COc2ccccc2N1S(=O)(=O)c1ccc(Br)cc1 (stereo unspecified)	8%	/	3%	5%	-5%	25%
Cc1nc(NC(=O)C2CCCC2)sc1Cc1ccc2c(c1)OCO2	50µM*	-15%	-2%	?	15%	13%
CCNC(=O)CSc1nnc(-c2cccc(S(=O)(=O)N(CC)CC)c2)n1CCc1ccccc1	-3%	4%	21µM*	?	?	?
CCOCCc1nn2c(=O)cc(COC(=O)c3ccco3)nc2s1	-14%	/	/	-7%	-3%	30%
O=[N+]([O-])c1ccccc1S(=O)(=O)N1CCN(Cc2ccc3c(c2)OCO3)CC1	50µM*	-15%	-12%	-27%[11.4 µM]	7%	16µM*
CN1C(=O)/C(=C2/C=Cc3ccccc3N2CCCS(=O)(=O)O)SC1=S	45µM*	/	-6%	?	0%	?
COCCCC1CCN(C(=O)C2CCC(=O)N(Cc3cccc(F)c3)C2)CC1 (stereo unspecified)	0%	/	-9%	-5%	2%	24%
CCCCOc1ccc(C(=O)N(Cc2ccc(N(C)C)cc2)Cc2ccco2)cc1	10µM*	/	/	20µM*	4%	?
COc1cc(/C=N/Nc2ccc(F)cc2F)cc(OC)c1O	?	-17%	27µM*	79µM*	-23%	?
O=C(NC1CC1)c1ccc2nc(-c3ccco3)c(-c3ccco3)nc2c1	/	/	/	20µM*	?	22µM*
CC1=NN(c2ccc(S(=O)(=O)O)cc2C)C(=O)C1	56µM*	-17%	?	50µM*	-25%	42%
COc1ccc2nc(NC(=O)C3CCN(S(=O)(=O)c4cccs4)CC3)sc2c1	-4%	/	-6%	100µM*	22%	17%
O=[N+]([O-])c1ccc(C[n+]2cccc3ccc4cccnc4c32)cc1	13µM*	-85%	9.5µM*	11µM*	79µM*	-16%
